ST2 IL33 inh – IL1RL1 inhibition. Q01638. AlphaLISA ST2-Fc/biotin-IL-33 interaction, 1 h. inhibition, % for hits at 17 µM. 78,000 compounds, 2.3% hits; in the data active = inhibition above about 30%
Target sequence (Q01638 whole entry, looked up): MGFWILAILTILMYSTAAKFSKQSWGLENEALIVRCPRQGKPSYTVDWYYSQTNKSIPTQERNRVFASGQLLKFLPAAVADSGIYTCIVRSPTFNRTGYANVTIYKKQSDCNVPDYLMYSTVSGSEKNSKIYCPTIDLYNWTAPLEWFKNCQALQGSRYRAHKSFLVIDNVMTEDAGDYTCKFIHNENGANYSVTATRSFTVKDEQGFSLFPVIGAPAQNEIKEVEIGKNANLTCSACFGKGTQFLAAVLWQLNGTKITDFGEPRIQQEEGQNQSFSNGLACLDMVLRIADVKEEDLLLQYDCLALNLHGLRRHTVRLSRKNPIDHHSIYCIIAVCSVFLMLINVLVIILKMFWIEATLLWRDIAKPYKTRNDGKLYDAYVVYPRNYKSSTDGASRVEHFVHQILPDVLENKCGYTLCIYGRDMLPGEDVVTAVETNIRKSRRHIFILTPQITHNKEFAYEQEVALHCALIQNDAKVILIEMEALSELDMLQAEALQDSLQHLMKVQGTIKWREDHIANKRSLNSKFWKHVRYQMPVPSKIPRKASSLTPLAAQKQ
A number is an active result; i = inactive. The full list was thinned out, with hits kept by preference.

SMILES	ST2 IL33 inh
Cc1ccc(-c2csc(/C(C#N)=C/c3cccs3)n2)cc1	64%
Cc1ccccc1C(=O)N1CCN(c2ccc([N+](=O)[O-])c(NC(C)c3ccccc3)c2)CC1 (configuration not stated)	38%
CC(=O)c1cccc(NC(=O)CSc2nc(-c3ccco3)nc3cc(=O)[nH]n23)c1	i
COCCN1C(=O)N(Cc2cccnc2)C(=O)C12CCN(Cc1nc(-c3ccccc3)cs1)CC2	i
O=C1N/C(=C\c2ccc(Cl)cc2)C(=O)N1Cc1ccc(Cl)cc1	i
CCOc1cc(C=O)ccc1OCC(=O)O	i
Cc1ccc(C)n1-c1cccc(C(=O)O)c1	96%
COC(=O)c1ccc(-c2cccc3c2OC(CNC(=O)C24CC5CC(CC(C5)C2)C4)C3)nc1 (configuration not stated)	i
CC(C)Cc1ccc(S(=O)(=O)Nc2ccccc2)cc1	i
COc1cccc2cc(C(=O)NC(C)=O)c(=Nc3ccccc3F)oc12	33.0%
CCc1ccc(NC(=O)c2ccc(OC)cc2)cc1	i
OC(Cc1ccccc1)c1ccccc1 (configuration not stated)	i
Cc1c(C)n(CC(O)CNC2CCCCC2)c2ccccc12 (configuration not stated)	i
Cc1cc(OC(C)C)nc(-c2ccccc2O)n1	i
OCC(NC1CCC2(CCNCC2)CC1)c1ccccc1 (configuration not stated)	i
O=C(O)C[C@@H]1CCN(C(=O)Cc2ccccc2)C[C@@H]1CCN1CCN(c2cccc(C(F)(F)F)c2)CC1	i
COc1cc(OC)c(NC(=O)Cc2c(C(=O)O)[nH]c3ccccc23)cc1Cl	i
CC1=C(C(=O)Nc2ccccc2)C(c2cccnc2)n2nc(SCc3ccccc3)nc2N1 (configuration not stated)	i
C=C1C(=O)OC2/C=C(\C)CC/C=C(\CO)CC(O)C12 (configuration not stated)	i
Cc1cccc(N=Cc2cc3c(cc2[N+](=O)[O-])OCO3)c1	33%
O=C(Cn1cnc2ccccc2c1=O)Nc1ccc(F)c(Cl)c1	i
CCC(CC)n1ncc(C)c1NC(=O)c1cc(C)nc(C)n1	i
O[C@@H]1C[C@@H](c2nc(-c3ccc(C(F)(F)F)cc3)no2)N(Cc2cc3ccccc3o2)C1	i
COC(=O)c1c(NC(=O)c2ccc(C(C)(C)C)cc2)sc2c1C(C(=O)OC)CC2 (configuration not stated)	i
CCN(CC)C(=O)[C@@H]1C[C@@H](N)CN1C(=O)CN1CCCC1=O	i
SMILES	ST2 IL33 inh
COc1ccc(N(C)S(=O)(=O)c2cccc3nonc23)cc1	i
CC1CCN(Cc2cc(Cn3ccnc3)c3cccnc3c2O)CC1	51%
COC[C@H](N)C(=O)Nc1cccc(NC(=O)Cc2ccccc2)c1	i
CC/C=C\CCO[C@@H]1O[C@H](CO)[C@@H](O)[C@H](O)[C@H]1O	31%
O=c1oc(-c2ccccc2)nc2c1C1(CCCC1)Cc1ccccc1-2	48%
Cc1ccc2ncnc(Nc3ccccc3Cl)c2c1	i
CCOC(=O)C1=C(N)OC2=C(C(=O)CC(c3ccccc3)C2)C1c1ccccc1OC (configuration not stated)	i
COc1ccc(CNc2c([N+](=O)[O-])c(=O)oc3ccccc23)cc1	i
Cc1ccccc1C(=O)N1CCN(c2ccc([N+](=O)[O-])c(NCCc3ccccc3)c2)CC1	i
COc1ccc(/C=C2/C=C(c3cc(OC)ccc3OC)OC2=O)c(OC)c1	40.0%
CC(C)C(NC(=O)c1ccco1)C(=O)O (configuration not stated)	32%
Cn1cc(C(=O)N2CCOCC2)c2c3ccccc3n(C)c2c1=O	i
CC1CCC(C(=O)NC(C(=O)NCCCN2CCCCC2)C(C)C)CC1 (configuration not stated)	i
O=C(NC[C@H]1O[C@@H](CO)[C@@H](O)[C@H]1N1CCN(c2cccc(C(F)(F)F)c2)CC1)c1cccc(F)c1	i
O=C(CSc1nc2c([nH]c3ccccc32)c(=O)n1-c1ccc(F)cc1)N1CCCCC1	i
CCOc1cc(/C=C(\C#N)c2nc(-c3ccc(OC)c(OC)c3)cs2)ccc1O	i
COc1ccc(N2C(=O)C(N3C(=O)c4ccc([N+](=O)[O-])cc4C3=O)C2c2ccc(F)cc2)cc1 (configuration not stated)	i
CC1=C(C(=O)Nc2ccccc2)C(c2ccc(Cl)cc2)n2ncnc2N1 (configuration not stated)	i
CCOc1ccccc1C1C(C(=O)Nc2ccc(Cl)cc2)=C(C)Nc2nnnn21 (configuration not stated)	i
COc1ccccc1/C=C1\N=C(c2cccc(I)c2)OC1=O	i
COc1ccc(N(C(=O)c2cc(OC)c(OC)c(OC)c2)C2C=CS(=O)(=O)C2)cc1 (configuration not stated)	i
Cc1ccc(S(=O)(=O)NC2CC(=O)N(Cc3cccc(F)c3)C2)c(C)c1 (configuration not stated)	i
NC(=O)CSc1nc2c([nH]c3ccccc32)c(=O)n1-c1ccc(Cl)cc1	i
CN1C[C@@H](NC(=O)CCC(=O)O)C[C@H]1c1nc(-c2ccccc2)no1	i
COc1ccccc1N1CCN([C@@H]2[C@H](O)[C@H](CO)O[C@@H]2CNS(=O)(=O)c2cccs2)CC1	i
